# According to PubChem BioAssay:
# This is one part of the list. Calls of active or inactive are those of the source. Cut-off read from the data, not from the text of the source, unless noted: active = inhibition above about 25%; inactive = the rest.
# Assays:
# [1] = biological target: Galanin receptor type 2 (Homo sapiens) (UniProt O43603); assay: blockers of human galanin receptor 2 – cell-based, confirmation (AID 866; in the data active = inhibition above about 27%;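 note: cells stimulated with galanin at about its EC80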); conditions: GALR2-expressing cells, antagonist mode, at 4 µM, active compounds read high
# [2] = nonspecific BLA reporter inhibition – CHO NFAT-bla cells, FRET readout, counter-screen for GALR2 antagonist project, confirmation (AID 867;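 active = inhibition above the mean inhibition across tested compounds plus 3 SD, cut at about 27% in these data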;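 note: 0% = 500 nM thapsigargin stimulated wells and 100% = unstimulated BSA only wells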); conditions: beta-lactamase FRET, thapsigargin-stimulated, at 4.2 µM, active compounds read high
# [3] = biological target: Nuclear receptor coactivator 3 (Homo sapiens) (UniProt Q9Y6Q9); assay: NCOA3 GAL4-fusion reporter inhibition – cell-based, luminescence, quadruplicate, confirmation (AID 588792;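 active = mean inhibition over 43.08%, the solvent-only control mean plus 3 SD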;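 note: 0% = DMSO treated cells and 100% = gossypol at 36 µM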); conditions: HEK293 GAL4-SRC3 luciferase reporter, at 3.6 µM, active compounds read high
# [4] = system: transactivating tegument protein VP16 (Human herpesvirus 1), Gal4-VP16 luciferase reporter; assay: repression of VP16-driven luciferase reporter – cell-based, luminescence, high throughput, counter-screen for SRC3 inhibitor project (AID 588794; in the data active = inhibition above about 30%); conditions: mammalian cells, at 3.6 µM, active compounds read high
# [5] = biological target: Nuclear receptor coactivator 1 (Homo sapiens) (UniProt Q15788); assay: NCOA1 GAL4-fusion reporter inhibition – cell-based, luminescence, quadruplicate, confirmation (AID 588820;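 active = mean inhibition above 46.68%, the untreated control wells mean plus 3 SD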;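 note: 0% = DMSO wells and 100% = gossypol 36 µM treated wells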); conditions: HEK293 GAL4-SRC1 luciferase reporter, at 3.6 µM, active compounds read high
# [6] = repression of VP16-driven luciferase reporter – cell-based, luminescence, high throughput, counter-screen for SRC1 inhibitor project (AID 588824); conditions: cell-based VP16 transactivation luciferase luminescence; at 3.6 µM; active compounds read high
# [7] = system: transactivating tegument protein VP16 (Human herpesvirus 1); assay: compounds suppressing VP16-driven luciferase signal – cell-based, luminescence, single concentration, counter-screen for SRC2 inhibitor project (AID 652007; in the data active = inhibition above about 36%); conditions: cell-based VP16 transactivation luciferase reporter, at 8.9 µM, active compounds read high
# [8] = biological target: Nuclear receptor coactivator 2 (Homo sapiens) (UniProt Q15596); assay: inhibition of GAL4-SRC2 driven luciferase expression – cell-based, luminescence, HEK293, triplicate, confirmation (AID 652008;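 active = mean inhibition above 46.5%, the solvent-only control mean plus 3 SD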;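 note: 0% = DMSO-treated cells and 100% = Gossypol at 36 µM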); conditions: HEK293 GAL4-SRC2 luciferase reporter, at 8.9 µM, active compounds read high
# Nuclear receptor coactivator 2 (Homo sapiens), sequence (Q15596 whole entry, looked up, the tested form may be a part): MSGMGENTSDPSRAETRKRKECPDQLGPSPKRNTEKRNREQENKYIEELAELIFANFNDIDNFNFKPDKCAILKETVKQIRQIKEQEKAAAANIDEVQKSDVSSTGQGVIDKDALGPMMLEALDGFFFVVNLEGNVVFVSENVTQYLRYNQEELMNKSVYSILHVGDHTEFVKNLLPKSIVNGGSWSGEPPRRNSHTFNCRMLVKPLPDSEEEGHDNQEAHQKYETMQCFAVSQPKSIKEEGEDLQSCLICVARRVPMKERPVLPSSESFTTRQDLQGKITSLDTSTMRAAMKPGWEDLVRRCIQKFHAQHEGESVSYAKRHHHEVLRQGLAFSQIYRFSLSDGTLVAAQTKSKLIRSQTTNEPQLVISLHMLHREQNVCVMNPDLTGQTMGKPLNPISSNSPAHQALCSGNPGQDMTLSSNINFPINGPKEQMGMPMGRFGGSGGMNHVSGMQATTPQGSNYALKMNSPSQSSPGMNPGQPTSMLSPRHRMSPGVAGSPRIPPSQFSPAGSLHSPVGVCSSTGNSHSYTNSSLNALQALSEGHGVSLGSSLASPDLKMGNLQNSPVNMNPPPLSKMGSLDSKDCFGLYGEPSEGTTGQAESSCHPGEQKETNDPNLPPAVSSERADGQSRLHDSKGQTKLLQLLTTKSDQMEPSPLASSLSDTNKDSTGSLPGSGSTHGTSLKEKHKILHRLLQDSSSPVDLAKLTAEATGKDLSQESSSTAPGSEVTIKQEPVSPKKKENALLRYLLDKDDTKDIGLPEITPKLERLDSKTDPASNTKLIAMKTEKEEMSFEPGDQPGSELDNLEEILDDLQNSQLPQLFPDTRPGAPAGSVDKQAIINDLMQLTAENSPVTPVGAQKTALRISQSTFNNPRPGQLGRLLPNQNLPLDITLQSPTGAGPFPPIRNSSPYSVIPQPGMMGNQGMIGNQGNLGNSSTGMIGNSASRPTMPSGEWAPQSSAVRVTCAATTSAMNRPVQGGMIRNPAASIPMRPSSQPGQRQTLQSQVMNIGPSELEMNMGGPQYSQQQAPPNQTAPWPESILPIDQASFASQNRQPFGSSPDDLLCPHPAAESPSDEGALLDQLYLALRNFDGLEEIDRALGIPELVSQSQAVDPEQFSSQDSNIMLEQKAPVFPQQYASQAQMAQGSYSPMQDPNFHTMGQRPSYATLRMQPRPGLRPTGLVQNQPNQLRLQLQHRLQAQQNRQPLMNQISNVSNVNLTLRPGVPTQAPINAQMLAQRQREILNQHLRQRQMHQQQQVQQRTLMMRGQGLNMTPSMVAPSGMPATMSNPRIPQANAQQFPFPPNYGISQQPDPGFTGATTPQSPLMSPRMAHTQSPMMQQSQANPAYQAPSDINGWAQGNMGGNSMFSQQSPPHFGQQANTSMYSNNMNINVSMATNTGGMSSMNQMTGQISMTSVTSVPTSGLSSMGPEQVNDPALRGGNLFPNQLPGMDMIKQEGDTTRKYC
# Nuclear receptor coactivator 1 (Homo sapiens), sequence (Q15788 whole entry, looked up, the tested form may be a part): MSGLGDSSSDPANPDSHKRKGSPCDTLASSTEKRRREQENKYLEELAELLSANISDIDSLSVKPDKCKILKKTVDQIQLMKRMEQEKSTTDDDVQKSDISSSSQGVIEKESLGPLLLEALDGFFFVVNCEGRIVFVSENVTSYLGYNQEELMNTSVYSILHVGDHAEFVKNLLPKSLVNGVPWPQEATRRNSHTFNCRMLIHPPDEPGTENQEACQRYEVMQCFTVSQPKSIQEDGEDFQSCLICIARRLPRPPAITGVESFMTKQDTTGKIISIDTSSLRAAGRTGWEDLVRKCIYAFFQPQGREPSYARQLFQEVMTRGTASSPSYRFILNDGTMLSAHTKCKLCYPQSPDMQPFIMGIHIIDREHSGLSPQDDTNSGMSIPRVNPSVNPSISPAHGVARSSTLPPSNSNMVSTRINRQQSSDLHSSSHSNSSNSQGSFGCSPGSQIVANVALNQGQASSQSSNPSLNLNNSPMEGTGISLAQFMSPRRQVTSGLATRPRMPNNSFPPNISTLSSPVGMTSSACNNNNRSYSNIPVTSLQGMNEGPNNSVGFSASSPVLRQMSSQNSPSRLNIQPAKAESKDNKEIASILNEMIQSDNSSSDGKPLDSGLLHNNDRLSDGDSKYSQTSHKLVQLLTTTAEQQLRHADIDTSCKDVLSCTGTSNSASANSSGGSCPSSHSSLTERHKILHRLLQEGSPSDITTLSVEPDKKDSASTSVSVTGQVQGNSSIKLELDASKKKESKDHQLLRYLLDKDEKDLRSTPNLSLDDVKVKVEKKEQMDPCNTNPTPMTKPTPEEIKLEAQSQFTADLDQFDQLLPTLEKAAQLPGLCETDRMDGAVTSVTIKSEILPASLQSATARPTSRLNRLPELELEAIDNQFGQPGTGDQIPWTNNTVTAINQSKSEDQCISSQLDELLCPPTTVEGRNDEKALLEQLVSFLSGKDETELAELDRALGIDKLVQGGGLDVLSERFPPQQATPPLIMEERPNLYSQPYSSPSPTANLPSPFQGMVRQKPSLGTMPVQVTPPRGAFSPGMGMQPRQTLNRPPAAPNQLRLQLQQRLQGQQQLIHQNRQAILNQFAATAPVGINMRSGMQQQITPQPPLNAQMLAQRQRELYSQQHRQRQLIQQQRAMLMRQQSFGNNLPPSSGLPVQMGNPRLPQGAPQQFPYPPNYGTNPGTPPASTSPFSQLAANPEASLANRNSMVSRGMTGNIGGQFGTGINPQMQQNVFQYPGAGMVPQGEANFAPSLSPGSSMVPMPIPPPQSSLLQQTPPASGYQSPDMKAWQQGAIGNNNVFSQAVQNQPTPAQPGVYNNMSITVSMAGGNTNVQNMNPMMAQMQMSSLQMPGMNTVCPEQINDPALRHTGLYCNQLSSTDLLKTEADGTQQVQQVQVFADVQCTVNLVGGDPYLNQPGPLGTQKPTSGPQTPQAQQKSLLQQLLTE
# Nuclear receptor coactivator 3 (Homo sapiens), sequence (Q9Y6Q9 whole entry, looked up, the tested form may be a part): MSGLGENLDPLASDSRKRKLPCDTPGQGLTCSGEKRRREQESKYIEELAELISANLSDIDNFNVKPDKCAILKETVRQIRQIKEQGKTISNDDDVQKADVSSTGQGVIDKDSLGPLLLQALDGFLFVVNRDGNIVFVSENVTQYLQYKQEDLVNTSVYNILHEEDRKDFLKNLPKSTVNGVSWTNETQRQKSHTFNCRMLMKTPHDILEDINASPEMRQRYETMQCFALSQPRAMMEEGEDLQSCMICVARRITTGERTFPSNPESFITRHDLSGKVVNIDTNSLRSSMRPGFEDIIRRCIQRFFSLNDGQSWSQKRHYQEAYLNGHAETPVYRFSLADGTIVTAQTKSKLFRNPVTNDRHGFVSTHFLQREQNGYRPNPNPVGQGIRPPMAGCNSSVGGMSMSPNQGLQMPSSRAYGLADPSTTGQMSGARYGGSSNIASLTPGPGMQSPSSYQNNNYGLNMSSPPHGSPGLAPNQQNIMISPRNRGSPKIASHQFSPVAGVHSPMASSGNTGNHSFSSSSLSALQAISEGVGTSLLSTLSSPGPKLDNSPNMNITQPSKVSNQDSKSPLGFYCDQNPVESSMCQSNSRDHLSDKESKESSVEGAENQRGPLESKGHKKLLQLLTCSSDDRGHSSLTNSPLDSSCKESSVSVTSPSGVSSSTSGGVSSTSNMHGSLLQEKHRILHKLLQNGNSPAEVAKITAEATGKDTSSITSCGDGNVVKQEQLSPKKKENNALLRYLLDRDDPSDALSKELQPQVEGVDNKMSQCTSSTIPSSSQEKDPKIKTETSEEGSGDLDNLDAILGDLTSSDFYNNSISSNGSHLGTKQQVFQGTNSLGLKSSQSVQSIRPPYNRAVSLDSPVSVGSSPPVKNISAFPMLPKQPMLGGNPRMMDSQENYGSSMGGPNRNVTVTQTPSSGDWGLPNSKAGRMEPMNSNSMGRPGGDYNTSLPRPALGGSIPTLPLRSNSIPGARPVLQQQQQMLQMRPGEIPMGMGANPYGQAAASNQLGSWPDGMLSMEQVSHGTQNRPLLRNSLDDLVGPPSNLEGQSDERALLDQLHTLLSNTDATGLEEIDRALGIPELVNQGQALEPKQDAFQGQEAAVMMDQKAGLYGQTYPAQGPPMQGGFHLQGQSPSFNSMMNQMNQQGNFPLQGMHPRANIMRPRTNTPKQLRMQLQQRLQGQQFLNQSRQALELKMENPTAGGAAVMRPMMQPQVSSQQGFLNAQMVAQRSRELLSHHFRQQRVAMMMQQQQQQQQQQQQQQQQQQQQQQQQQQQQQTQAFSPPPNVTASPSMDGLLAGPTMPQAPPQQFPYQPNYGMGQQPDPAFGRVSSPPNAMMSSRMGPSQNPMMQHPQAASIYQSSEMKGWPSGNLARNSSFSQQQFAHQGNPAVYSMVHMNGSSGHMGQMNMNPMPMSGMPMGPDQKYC
# Galanin receptor type 2 (Homo sapiens), sequence (O43603 whole entry, looked up): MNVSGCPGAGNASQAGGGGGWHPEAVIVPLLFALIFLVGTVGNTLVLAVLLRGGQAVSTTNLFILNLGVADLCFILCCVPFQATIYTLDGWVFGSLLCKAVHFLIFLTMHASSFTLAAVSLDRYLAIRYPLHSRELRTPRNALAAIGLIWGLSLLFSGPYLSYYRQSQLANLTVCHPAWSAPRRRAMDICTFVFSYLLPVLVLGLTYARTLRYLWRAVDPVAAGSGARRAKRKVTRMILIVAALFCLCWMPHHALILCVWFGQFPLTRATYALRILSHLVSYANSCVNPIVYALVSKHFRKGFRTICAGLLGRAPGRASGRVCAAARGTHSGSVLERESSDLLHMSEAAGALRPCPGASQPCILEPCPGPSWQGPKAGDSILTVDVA
smiles,measurement,setting,value
Cc1nnnn1/C(=C\c1ccccc1)C(=O)OCC(=O)N1CC2(C)CC1CC(C)(C)C2 (centres undefined),inhibition,[1],39% (active)
same,inhibition,[2],16.1% (inactive)
same,inhibition,[3],22.4% (inactive)
same,inhibition,[4],44% (active)
Cc1nc(N=C(N)N)nc2ccccc12,inhibition,[5],2.65% (inactive)
same,inhibition,[6],-11.1% (inactive)
Cc1cccc(N2CC(C(=O)Nc3ccc(S(=O)(=O)Nc4nccs4)cc3)CC2=O)c1C (centres undefined),inhibition,[5],-14.9% (inactive)
same,inhibition,[6],-6.59% (inactive)
COc1ccccc1N1CCN(C(=O)C2CCN(S(=O)(=O)c3ccc4c(c3)CC(C)N4C(=O)C3CC3)CC2)CC1 (centres undefined),inhibition,[5],-15.8% (inactive)
same,inhibition,[6],5.48% (inactive)
COc1ccc2nc(C)cc(Sc3nc4ccccc4s3)c2c1,inhibition,[3],28.2% (inactive)
same,inhibition,[4],18.1% (inactive)
same,inhibition,[7],26% (inactive)
same,inhibition,[8],51.3% (active)
CCN(CC)S(=O)(=O)c1ccc(NC(=O)c2ccc(N3CCCC3=O)cc2)cc1,inhibition,[5],3.05% (inactive)
same,inhibition,[6],22.8% (inactive)
Cc1cccc(NC(=O)CSCC(=O)N2CCCc3ccccc32)c1,inhibition,[5],-14.1% (inactive)
same,inhibition,[6],-4.48% (inactive)
CCc1nc(Nc2ccncc2)c2oc3ccccc3c2n1,inhibition,[5],12.3% (inactive)
same,inhibition,[6],12% (inactive)
COc1cccc(C2=CC(=O)CC(C)(C)C2)c1,inhibition,[5],18.3% (inactive)
same,inhibition,[6],14.3% (inactive)
COc1cc(-c2cc3nc(NCc4cccs4)ccn3n2)cc(OC)c1OC,inhibition,[5],-21.6% (inactive)
same,inhibition,[6],6.25% (inactive)
CCCCCN(C(=O)CCC(=O)OCC(=O)N(CC#N)c1ccccc1)c1c(N)n(CCCC)c(=O)[nH]c1=O,inhibition,[5],-5.77% (inactive)
same,inhibition,[6],1.44% (inactive)
O=C(O)c1ccccc1-c1c2cc(I)c(=O)c(I)c-2oc2c(I)c(O)c(I)cc12,inhibition,[5],18.7% (inactive)
same,inhibition,[6],15.7% (inactive)
COc1cccc(/C=N/NC(=O)CNC(=O)C2COc3ccccc3O2)c1O (centres undefined),inhibition,[5],21.7% (inactive)
same,inhibition,[6],8.91% (inactive)
Cc1c(C(=O)N2CCN(Cc3ccc4c(c3)OCO4)CC2)sc2ncnc(N3CCN(c4ccccc4F)CC3)c12,inhibition,[5],-22.2% (inactive)
same,inhibition,[6],18.3% (inactive)
COC(=O)c1ccc(C(=O)N2CCCC(Nc3ccc(F)c(F)c3)C2)cc1 (centres undefined),inhibition,[5],-59.6% (inactive)
same,inhibition,[6],-10.7% (inactive)
COc1ccc(-n2nc(C(=O)NCC(=O)Nc3cc(OC)c(OC)c(OC)c3)c3ccccc3c2=O)cc1OC,inhibition,[5],-43.4% (inactive)
same,inhibition,[6],-6.14% (inactive)
CN=C(C)/C(C(=O)OC)=C(/O)c1c(F)cccc1F,inhibition,[5],-28.3% (inactive)
same,inhibition,[6],3.9% (inactive)
CCC(Cc1ccccc1)NC(=O)CCNS(=O)(=O)c1cc(Br)cnc1N (centres undefined),inhibition,[5],0.75% (inactive)
same,inhibition,[6],5.04% (inactive)
CCCn1ncc(/C=N/O)c1C,inhibition,[5],12.8% (inactive)
same,inhibition,[6],25.9% (active)
CC(=O)NC(c1cccs1)c1cc(F)c2cccnc2c1O (centres undefined),inhibition,[5],14.3% (inactive)
same,inhibition,[6],15.3% (inactive)
Cc1ccccc1NC(=S)NNC(=O)c1csc2c1CCC(C)C2 (centres undefined),inhibition,[5],-45.9% (inactive)
same,inhibition,[6],-23% (inactive)
CC(Oc1ccccc1F)C(=O)NNC(=O)CC(C)c1ccccc1 (centres undefined),inhibition,[5],12.4% (inactive)
same,inhibition,[6],2.31% (inactive)
O=C1/C(=N\S(=O)(=O)c2cccs2)C([n+]2ccccc2)=C([O-])c2ccccc21,inhibition,[5],-4.31% (inactive)
same,inhibition,[6],6.99% (inactive)
O=C1CSc2ccc(S(=O)(=O)NCc3ccccc3)cc2N1,inhibition,[5],-4.74% (inactive)
same,inhibition,[6],-9.61% (inactive)
O=c1[nH]cnc2sc3c(c12)CCCC3,inhibition,[5],10.8% (inactive)
same,inhibition,[6],11.2% (inactive)
CCC(C)c1ccc(C(C)NC(=S)NCc2ccc(F)cc2)cc1 (centres undefined),inhibition,[5],-3.08% (inactive)
same,inhibition,[6],-3.56% (inactive)
C=C1CCC[C@]2(C)C[C@H]3OC(=O)C(CN4CC(C)OC(C)C4)[C@H]3C[C@@H]12 (some centres undefined),inhibition,[5],-0.94% (inactive)
same,inhibition,[6],2.96% (inactive)
COc1ccccc1CN(Cc1nc2ccccc2c(=O)[nH]1)S(=O)(=O)c1ccc2ccccc2c1,inhibition,[5],-20.3% (inactive)
same,inhibition,[6],-11.3% (inactive)
CCN(Cc1ccncc1)C(=O)CC1C(=O)NCCN1Cc1ccc(F)c(F)c1 (centres undefined),inhibition,[5],30.1% (inactive)
same,inhibition,[6],17% (inactive)
c1ccc(-c2cc(N3CCCCC3)nc(-c3ccccc3)n2)cc1,inhibition,[5],-21.1% (inactive)
same,inhibition,[6],-2.43% (inactive)
CC(C)C[C@H]1CNC(=S)N1C[C@H]1CCCN1C[C@H](CC(C)C)N1C[C@H](CC(C)C)N(CCc2ccccc2)C1=S,inhibition,[5],-1.01% (inactive)
same,inhibition,[6],1.5% (inactive)
Cc1nn(-c2ccccc2)c(N2CCCC2)c1/C=N/NC(=S)Nc1ccc(F)cc1,inhibition,[5],3.12% (inactive)
same,inhibition,[6],0.35% (inactive)
CCOC(=O)c1cc(C#N)c(SCC(=O)OC)[nH]c1=O,inhibition,[5],1.73% (inactive)
same,inhibition,[6],-9.78% (inactive)
CCOC(=O)c1c(NC(=O)c2c(-c3ccccc3)noc2C)sc(C)c1-c1ccccc1,inhibition,[5],39.9% (inactive)
same,inhibition,[6],78.2% (active)
COc1ccccc1OCCn1c(C)c(C=O)c2ccccc21,inhibition,[5],10.8% (inactive)
same,inhibition,[6],8.95% (inactive)
NC(=O)c1nsc(C(=O)N(c2ccccc2F)C(C(=O)NCc2ccccc2)c2ccc(O)cc2)c1N (centres undefined),inhibition,[5],-15.1% (inactive)
same,inhibition,[6],2.13% (inactive)
CC1Sc2ccc(C(=O)Nc3ccc(S(=O)(=O)N(C)C)cc3)cc2NC1=O (centres undefined),inhibition,[5],9.77% (inactive)
same,inhibition,[6],6.36% (inactive)
O=C(Nc1ccc2c(c1)OCCO2)C(c1cc2ccccc2o1)N1CCN(C/C=C/c2ccccc2)CC1 (centres undefined),inhibition,[5],-6.79% (inactive)
same,inhibition,[6],-12.4% (inactive)
CCCCCCn1c(NCC)nc2c1c(=O)n(C)c(=O)n2C,inhibition,[5],-1.77% (inactive)
same,inhibition,[6],35.5% (active)
c1ccc(-c2nc(NCCCn3ccnc3)c3ccccc3n2)cc1,inhibition,[5],-10.8% (inactive)
same,inhibition,[6],-2.43% (inactive)
CC[n+]1c(/C=C/Nc2ccccc2)oc2ccccc21,inhibition,[5],36.7% (inactive)
same,inhibition,[6],28.5% (active)
COc1ccc2cc3cc(C(=O)NCCc4ccc(OC)c(OC)c4)oc3nc2c1,inhibition,[5],-32.9% (inactive)
same,inhibition,[6],42.2% (active)
O=C(CN1CCN(Cc2ccc(Cl)cc2)C1=O)NCCCN1CCOCC1,inhibition,[5],-13.2% (inactive)
same,inhibition,[6],-10.7% (inactive)
COc1ccc2nc(N3CCN(C(=O)c4ccc5ncsc5c4)CC3)sc2c1,inhibition,[5],-5.74% (inactive)
same,inhibition,[6],-0.4% (inactive)
O=C(COC(=O)c1c(Cl)cccc1Cl)Nc1cc(Cl)ccc1Oc1ccccc1,inhibition,[5],-14.1% (inactive)
same,inhibition,[6],4.43% (inactive)
CCN(CC(=O)Nc1c(F)cccc1F)C(=O)/C=C/c1ccc(S(=O)(=O)N2CCCCCC2)cc1,inhibition,[5],-10.1% (inactive)
same,inhibition,[6],6.23% (inactive)
COc1ccc(N(Cc2cc3cc(OC)ccc3[nH]c2=O)S(=O)(=O)c2ccc(NC(C)=O)cc2)cc1,inhibition,[5],-21.4% (inactive)
same,inhibition,[6],-1.84% (inactive)
CC(=O)NC(c1cc(Cl)c2cccnc2c1O)C1CC1 (centres undefined),inhibition,[5],30.9% (inactive)
same,inhibition,[6],8.51% (inactive)
CC(CNC(=O)c1cc(COc2ccc3ncccc3c2)on1)c1ccccc1 (centres undefined),inhibition,[5],-0.59% (inactive)
same,inhibition,[6],3.38% (inactive)
CCOC(=O)c1c(NC(=O)COc2ccccc2C#N)sc2c1CC(C)(C)NC2(C)C,inhibition,[5],-41.5% (inactive)
same,inhibition,[6],-13.1% (inactive)
O=C(COc1ccccc1-c1ccccc1)N/N=C/c1ccncc1,inhibition,[5],-7.29% (inactive)
same,inhibition,[6],13.6% (inactive)
Cn1c2ccccc2c(=O)c2ccc(C#CC3(O)CCCCC3)cc21,inhibition,[5],-132% (inactive)
same,inhibition,[6],-43.1% (inactive)
O=C(Nc1ccncc1)c1ccccc1[N+](=O)[O-],inhibition,[5],33.6% (inactive)
same,inhibition,[6],19% (inactive)
N=c1c(C(=O)NCCc2ccccc2)cc2c(=O)n3ccccc3nc2n1CCCN1CCOCC1,inhibition,[5],6.5% (inactive)
same,inhibition,[6],18.9% (inactive)
CCN(CC)S(=O)(=O)c1ccc(N2CCOCC2)c(NC(=O)c2cc(-c3ccccn3)nc3ccccc23)c1,inhibition,[5],-32% (inactive)
same,inhibition,[6],-1.24% (inactive)
COc1ccc(NC(=O)COc2ccccc2Cc2ccccc2)cc1S(N)(=O)=O,inhibition,[5],38.1% (inactive)
same,inhibition,[6],32.3% (active)
Cc1ccc(N2CC(C(=O)N3CCC(C(=O)NCCCOC(C)C)CC3)CC2=O)cc1 (centres undefined),inhibition,[5],-30.7% (inactive)
same,inhibition,[6],-8.26% (inactive)
CC(C)(C)c1ccc(CC(=O)N2CCC2(C)C(=O)Nc2ccc(F)cc2F)cc1 (centres undefined),inhibition,[5],1.73% (inactive)
same,inhibition,[6],14.4% (inactive)
CC1=C(C(=O)Nc2ccccc2C(=O)NCc2ccccc2)SCCO1,inhibition,[5],-7.53% (inactive)
same,inhibition,[6],-4.09% (inactive)
COc1ccc2c(C#N)c3ccccn3c2c1,inhibition,[5],37.4% (inactive)
same,inhibition,[6],7.81% (inactive)
CN1CCc2c(OCc3ccc(F)cc3)cccc2C1=O,inhibition,[5],-8.74% (inactive)
same,inhibition,[6],-7.17% (inactive)
COc1ccc(S(=O)(=O)N(C)c2ccc(C(=O)NCc3ccco3)cc2)cc1OC,inhibition,[5],-12.2% (inactive)
same,inhibition,[6],-0.34% (inactive)
COc1ccc2cc3c(N)nn(C(=O)c4cccc([N+](=O)[O-])c4)c3nc2c1,inhibition,[5],51.3% (active)
same,inhibition,[6],36.1% (active)
O=C(Nc1ccc(Cl)c([N+](=O)[O-])c1)C(Sc1ccccc1)c1ccccc1 (centres undefined),inhibition,[5],-8.15% (inactive)
same,inhibition,[6],5.98% (inactive)
O=C(NC(=S)Nc1cccc(Cl)c1N1CCCCC1)c1ccco1,inhibition,[5],-11.6% (inactive)
same,inhibition,[6],7.26% (inactive)
Cc1c(C)n2c(SCC(=O)NCc3ccc4c(c3)OCO4)nnc2[nH]c1=O,inhibition,[5],-1.32% (inactive)
same,inhibition,[6],-7.94% (inactive)
CCCCN(C(=O)/C=C/c1ccccc1)C1CCS(=O)(=O)C1 (centres undefined),inhibition,[5],-6.12% (inactive)
same,inhibition,[6],-4.11% (inactive)
O=C(NCCS(=O)(=O)N1CCN(c2cccc(Cl)c2)CC1)C1CC1,inhibition,[5],-3.41% (inactive)
same,inhibition,[6],18.9% (inactive)
CCCCc1ccc(NC(=O)Nc2c(C)n(C)n(-c3ccccc3)c2=O)cc1,inhibition,[5],-11% (inactive)
same,inhibition,[6],7.24% (inactive)
CCc1nnc(SCc2ccc(C(=O)OC)o2)n1N,inhibition,[5],-6.33% (inactive)
same,inhibition,[6],4.87% (inactive)
